IL2 activator: IL-2 activation. IL-2 activation reporter assay, cell-based qHTS; stimulated with anti-CD3/CD4/CD28 beads; in transgenic mouse T cells. activation, % (series mostly up to about 46 µM). 0.065% of 360,000 active. AID 652025; in the data active = activation above about 50%; inconclusive = mostly about 30% to 49%
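Quantitative HTS in unstimulated transgenic mouse T cells, with memory T cells as non-tolerant control and PMA/ionomycin as tolerance-bypass control. Compound pretreatment lasted 60 minutes before 18 h bead stimulation; EGFP/DsRed fluorescence read.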
Nrf2 ARE act: Nrf2 pathway activation; 0.31% of 410,000 active; Potency, µM (highest dose often 46.1 µM), usual class: activators; AREc32 ARE-luciferase reporter (MCF7-derived line), luminescence, 24 h; also: nearly all actives have a fitted effect of over 65% in size
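Nrf2 activation is followed as ARE-luciferase induction in the AREc32 line after one day of compound treatment; luminescence is read with Steady-Glo.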
A549 tox: counter-screen for Nrf2 inhibitors: cytotoxicity in A549 cells; Potency, µM (series often up to 46 µM), most hits filed as inhibitors; AID 504648; A549 ARE-Fluc cells, CellTiter-Fluor viability, 18-24 h; 0.16% of 390,000 active
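Cytotoxicity counterscreen: CellTiter-Fluor fluorescence was measured in A549 ARE_Fluc cells after 18-24 h of compound exposure in a concentration series. The subsequent BugLite luminescent read reports ARE-luciferase activity.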
Nrf2 block: blocks Nrf2 signaling; 2.1% of 360,000 active; Potency, µM (doses to about 46 µM), usual class: inhibitors; A549 ARE-Fluc reporter, luciferase luminescence, 18-24 h; also: nearly all actives have a fitted effect of over 60% in size
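A549 ARE_Fluc cells (5000/well, 5% FBS OPTI-MEM) pre-incubated 2 h, then treated with compounds 18-24 h at 37C/5% CO2 in concentration-response. CellTiter-Fluor viability read first; BugLite luciferase luminescence after 15 min at room temperature gives Nrf2 activity.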
Hits are given with their value; 0 = inactive; ? = inconclusive; - = not tested or not shown. Most compounds without a hit are left out; they make up all but 2.3% or so of the library. Unless noted, calls follow the shape of the dose curve; as a rule, active = well fitted curve in the direction sought with a large enough effect; inconclusive = small, poorly fitted or top-dose-only effect, or another doubt; inactive = no such curve, though single readings can be large; an effect the other way counts as inactive or inconclusive.

SMILES | IL2 activator | Nrf2 ARE act | A549 tox | Nrf2 block
Cc1cc(C)c[n+](C2=C([O-])c3ccccc3C(=O)/C2=N\S(=O)(=O)c2cccs2)c1 | 0 | 0 | ? | 20.6µM
Cc1ccc([N+](=O)[O-])cc1N=Nc1c(-c2ccc([N+](=O)[O-])cc2)[nH]n(C(N)=S)c1=O | 0 | 0 | ? | ?
O=C(CCC1N=C2c3ccccc3N=C(SCc3ccccc3F)N2C1=O)NC1CCCCC1 (configuration not stated) | - | 0 | 0 | -
CC(=O)C1=C(c2cccc([N+](=O)[O-])c2)N(C(C)=O)n2c(nnc2-c2ccc(C)cc2)S1 | - | 0 | 0 | -
CCOC(=O)C1CCN(c2ncnc3c2cnn3-c2ccc(Cl)cc2)CC1 | 0 | 0 | 0 | 2.91µM
Cc1cccc(CC(Cc2nc3ccccc3[nH]2)c2nc3ccccc3[nH]2)c1 (configuration not stated) | 0 | 0 | ? | 25.9µM
O=C(O)C(CO)N=Cc1c(O)c2ccccc2oc1=O (configuration not stated) | 0 | 0 | ? | 6.5µM
CCOc1ccc(S(=O)(=O)N2CCC(C(=O)N3CCCCCC3)CC2)cc1C | 0 | 0 | 0 | 18µM
CC(=O)c1ccc(-c2ccc([C@H]3[C@@H]4C=CCC[C@@]4(C)C(=O)N3Cc3ccccc3)c(F)c2)cc1 | 0 | 0 | 0 | 23.1µM
N#CC1=C(SCC(=O)c2ccc(Br)cc2)NC2=C(C(=O)CCC2)C1c1ccco1 (configuration not stated) | 0 | 0 | ? | 18µM
Cc1cccc(-c2noc(C3CC(=O)N(c4ccc5c(c4)OCCO5)C3)n2)c1 (configuration not stated) | - | 0 | 0 | 0
Cc1nc(-c2ccccc2)[nH]c(=O)c1Oc1ccc(Cl)cc1Cl | 0 | 0 | 0 | 21µM
CCc1ccc(-c2cc(C)no2)cc1S(=O)(=O)N1CCOc2ccc(C)cc21 | 0 | 0 | 0 | 13µM
Cc1cc(C)c(C)c(C(=O)CSc2nnc(-c3ccc4[nH]c(C)c(C)c4c3)o2)c1C | 0 | 0 | ? | 11.6µM
FC(F)(F)c1cccc(N2CCN(C(=S)NCC3CCCO3)CC2)c1 (configuration not stated) | 0 | 0 | ? | 13µM
Cc1cccc(-n2c3c(cc(-c4nc(-c5ccc(Cl)cc5)cs4)c2=O)C(=O)CC(C)(C)C3)c1 | - | 0 | 0 | 0
Cc1sc2ncn(CC(=O)NCC(=O)N3CCN(c4ccc(F)cc4)CC3)c(=O)c2c1C | 0 | 0 | 0 | 8.2µM
CN1CC(c2ccccc2Cl)C2(COc3ccccc3C2=O)C12C(=O)Nc1ccccc12 (configuration not stated) | 0 | 0 | 0 | 21µM
CCOCCCNc1ncnc2onc(C)c12 | - | 0 | 0 | 0
CC(=O)Nc1ccc(NC(=O)COc2ccc(-c3ccc(C#N)cc3)cc2)cc1 | 0 | 0 | 0 | 0
Cc1ccc(OCc2ccc(C(=O)Nc3c(C)nn(Cc4c(F)c(F)c(F)c(F)c4F)c3C)o2)c([N+](=O)[O-])c1 | 0 | 0 | 0 | 8.2µM
CN(Cc1ccccc1)C(=O)Cn1c(=O)c2cccn2c2ccc(F)cc21 | - | 0 | 0 | 0
Cc1ccc(OCc2cc(C(=O)NC3CCc4ccccc43)no2)cn1 (configuration not stated) | 0 | 0 | 0 | 13µM
CCn1nc(C)c(NC(=O)/C=C/c2cnn(C)c2C)c1C | 0 | 0 | 0 | 0
O=C(CCCSc1nc2ccccc2s1)NCc1ccco1 | 0 | 0 | 0 | 0
SMILES | IL2 activator | Nrf2 ARE act | A549 tox | Nrf2 block
CCCCCN(C(=O)CCC(=O)OCC(=O)c1ccc(C(C)CC)cc1)c1c(N)n(CCCC)c(=O)[nH]c1=O (configuration not stated) | 0 | 0 | ? | 10µM
COc1ccc(C(=O)Nc2ccc(NC(=O)c3cccs3)c(OC)c2)cc1Cl | 0 | 0 | 0 | 9.2µM
CCN(CC)S(=O)(=O)c1ccc2oc(C(=O)NCc3ccc(C)cc3)c(C)c2c1 | 0 | 0 | 0 | 16.4µM
Nc1c(Cl)ncnc1NCCc1ccc(O)cc1 | 0 | 0 | 0 | 5.8µM
CC(C)(C)Nc1nc(C#N)nc(Nc2ccccc2)n1 | - | - | 0 | 0
COc1ccc(CN(Cc2ccccc2)C(=O)c2ccc(OC)cc2O)cc1 | - | - | 0 | 0
Cc1ccc(-n2c(C)cc(/C=C3\SC(=O)NC3=O)c2C)cc1 | 0 | 0 | 0 | ?
COc1ccc(-c2cnc(OC(C)(C)C)nc2OC(C)(C)C)cc1OC | 0 | 0 | ? | 23µM
Cc1ccc(N2CCN(C(=O)c3c(C)oc4nc(C)nc(N5CCCC5)c34)CC2)c(C)c1 | - | 0 | 0 | 0
N#Cc1ccc(-c2ccc(OCC(=O)Nc3cccnc3)cc2)cc1 | 0 | 0 | 0 | 7.3µM
O=C(CNC(=O)c1ccccc1)NCC(=O)OCC(=O)c1ccc2ccccc2c1 | - | - | 0 | 0
COc1ccc(NC(=O)CNC(c2ccccc2)c2ccccc2)cc1 | 0 | 0 | 0 | 0
COc1ccc(-c2cc(-c3nc4ccccn4c3NCc3ccccc3)ccc2OC)cc1 | 0 | 0 | ? | 14.6µM
N#C/C(=C\C=C\c1ccccc1)c1nc(-c2ccc3c(c2)OCO3)cs1 | 95 | 0 | 0 | 0
O=C(Cn1[nH]c(=O)c2ccccc2c1=O)NCCN1C(=O)S/C(=C\c2ccccc2)C1=O | 0 | 12.6µM | 0 | ?
Cc1ccc(NS(=O)(=O)c2cccc(F)c2)cc1C | - | - | 0 | 0
Cc1cc2c(s1)c1cnn(Cc3cccc(Br)c3)c(=O)c1n2C | - | - | 0 | ?
COc1ccc(Cl)cc1NS(=O)(=O)c1cccc2cccnc12 | 0 | 12.6µM | 0 | ?
COc1cccc(C(C)NC(=O)c2c(F)cccc2Cl)c1 (configuration not stated) | 0 | 0 | 0 | 0
CCOC(=O)c1c(-c2ccccc2)csc1NC(=O)CSc1nnc(C)s1 | 0 | 0 | 0 | 13µM
COc1cccc2c1OC[C@@H](CO)[C@H]2N(C)C(=O)Nc1ccc(Cl)cc1Cl | 0 | 0 | 0 | 18µM
Cc1ccc2nsnc2c1NC(=O)c1ccc(-c2cc(Cl)ccc2Cl)o1 | 0 | 0 | 9.2µM | 13µM
O=C(N/N=C/c1ccc(OCc2ccccc2)cc1)c1ccncc1 | 0 | 0 | 0 | 0
Cc1ccc(Cl)cc1N1CCN(CCCNc2ncnc3onc(-c4ccc(F)cc4)c23)CC1 | - | 0 | ? | ?
COc1ccc(S(=O)(=O)Nc2cccc(S(=O)(=O)N3CCCCCC3)c2)cc1 | 0 | 0 | 0 | ?
CSC1=N/C(=C\c2ccccc2)C(=O)N1C | 0 | 11.2µM | 0 | 0
CCOc1ccc2ncc3c(-c4cccc(OC)c4)nn(-c4ccccc4)c3c2c1 | - | 0 | 0 | 0
COc1ccc(NC(=O)COc2cccc3c2OC(C)(C)C3)cc1OC | 0 | 0 | 0 | 18.4µM
O=S(=O)(O)c1cc(O)c2c(O)c(N=Nc3cc(Cl)ccc3O)c(S(=O)(=O)O)cc2c1 | 0 | 0 | 14.6µM | 20.6µM
CCCCN(C)S(=O)(=O)c1ccc(C(=O)Nc2nnc(CSC)o2)cc1 | 0 | 0 | 0 | 10µM
